{"source": "the supplement of paper PMC10477191", "note": "± gives the standard deviation of the averaged measurements."}
{"test_system": "Drosophila ezoana antennal basiconic sensillum ab10", "test": "odor-evoked OSN spike response (post minus pre-stimulus); higher = stronger neuronal excitation", "conditions": "odor dilution: 10^-4", "procedure": "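Single sensillum recordings from antennal basiconic sensilla of D. ezoana. A 500 ms pulse of odorant (10^-4 in mineral oil or DMSO) was delivered; the response is the change in action potential frequency between the 1 s pre- and post-stimulus windows (spikes/s).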", "units": {"odor-evoked OSN spike response": "spikes/s"}}
{"smiles": "CC(C)=O", "note": "[acetone]", "odor-evoked OSN spike response": "76.3 ± 21"}
